Measured values as given in the supplement of paper PMC6555819.

How the values were obtained:
Test in all cases: PBM binding z-score (relative to random genomic background probes); higher = stronger binding; sequences stand for … in GC…GCGATTGACAGCGTAGAATGAAGG
[1] = test system: FXR:RXRa (NR concentration 270 nM, RXRa partner concentration 90 nM)
Procedure, shortened: (§1)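 Regression normalization was applied to scanned fluorescence from custom Agilent 4×180K protein-binding microarrays. Before scanning, arrays were incubated 1 h with ligand-free nuclear receptor dimers, and binding was detected with antibodies against each partner (one per run). Binding z-scores use the random background probes as reference.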

[2] = test system: LXRa:RXRa (NR concentration 270 nM, RXRa partner concentration 90 nM)
Procedure, shortened: as §1

[3] = test system: LXRa homodimer (NR concentration 270 nM)
Procedure, shortened: as §1

[4] = test system: LXRb:RXRa (NR concentration 270 nM, RXRa partner concentration 90 nM)
Procedure, shortened: as §1

[5] = test system: LXRb homodimer (NR concentration 270 nM)
Procedure, shortened: as §1

[6] = test system: PPARa:RXRa (NR concentration 270 nM, RXRa partner concentration 90 nM)
Procedure, shortened: as §1

[7] = test system: PPARg:RXRa (NR concentration 180 nM, RXRa partner concentration 90 nM)
Procedure, shortened: as §1

[8] = test system: PPARg:RXRa 270nM:90nM, anti-RXR (NR concentration 270 nM, RXRa partner concentration 90 nM)
Procedure, shortened: as §1

[9] = test system: PPARg:RXRa 30nM:10nM, anti-RXR (NR concentration 30 nM, RXRa partner concentration 10 nM)
Procedure, shortened: as §1

[10] = test system: PPARg:RXRa 90nM:30nM, anti-RXR (NR concentration 90 nM, RXRa partner concentration 30 nM)
Procedure, shortened: as §1

[11] = test system: PPARg:RXRa DBDmut IVT, anti-RXR (DBD mutation: RXRa K156A/R161A, NR concentration 270 nM, RXRa partner concentration 90 nM)
Procedure, shortened: as §1

[12] = test system: PPARg:RXRa IVT, anti-PPARg (NR concentration 270 nM, RXRa partner concentration 90 nM)
Procedure, shortened: as §1

[13] = test system: PPARg DBDmut:RXRa IVT, anti-PPARg (DBD mutation: PPARg1 K132A/R137A, NR concentration 270 nM, RXRa partner concentration 90 nM)
Procedure, shortened: as §1

[14] = test system: PPARg DBDmut IVT, anti-PPARg (DBD mutation: PPARg1 K132A/R137A, NR concentration 270 nM)
Procedure, shortened: as §1

[15] = test system: PPARg homodimer (NR concentration 180 nM)
Procedure, shortened: as §1

[16] = test system: PXR:RXRa (NR concentration 270 nM, RXRa partner concentration 90 nM)
Procedure, shortened: as §1

[17] = test system: PXR homodimer (NR concentration 270 nM)
Procedure, shortened: as §1

[18] = test system: RARa:RXR (NR concentration 270 nM, RXRa partner concentration 90 nM)
Procedure, shortened: as §1

[19] = test system: RARa homodimer (NR concentration 270 nM)
Procedure, shortened: as §1

[20] = test system: RARb:RXRa (NR concentration 270 nM, RXRa partner concentration 90 nM)
Procedure, shortened: as §1

Sequence | PBM binding z-score [1] | PBM binding z-score [2] | PBM binding z-score [3] | PBM binding z-score [4] | PBM binding z-score [5] | PBM binding z-score [6] | PBM binding z-score [7] | PBM binding z-score [8] | PBM binding z-score [9] | PBM binding z-score [10] | PBM binding z-score [11] | PBM binding z-score [12] | PBM binding z-score [13] | PBM binding z-score [14] | PBM binding z-score [15] | PBM binding z-score [16] | PBM binding z-score [17] | PBM binding z-score [18] | PBM binding z-score [19] | PBM binding z-score [20]
AATTACGGGTCAACGAGGTTATAGCACGCGTATA | 7.35 | 6.12 | 3.47 | 4.88 | 1.02 | 6 | 6.93 | 6.19 | 2.81 | 5.1 | 3.6 | 5.01 | 2.85 | 2.31 | 3.16 | 5.27 | 3.27 | 5.49 | 1.87 | 4.27
TCTAGTTGCTCAAAGGTCACACACTCGAAATGCG | 5.09 | 5.26 | 3.7 | 5.39 | 1.49 | 5.88 | 6.32 | 6.78 | 6.1 | 6.91 | 2.7 | 3.98 | 1.38 | 1.19 | 3.79 | 5.31 | 1.24 | 5.48 | 2.63 | 4.94
CGTCAAAGTGCAACTAAGGTAACGTAAAGCACGC | 0.888 | 0.803 | -0.122 | 0.5 | -0.623 | 1.29 | 0.842 | 0.685 | 0.0299 | 0.977 | 0.000169 | 0.492 | -0.123 | -0.228 | 0.0705 | 1.55 | 0.00934 | 2.04 | -0.027 | 2.07
ATCTCTAGGTAAAGTTCAGGGAAAGATCGATAGA | 1.49 | 2.4 | 1.88 | 1.58 | 1.03 | 2.86 | 3.53 | 4.62 | 2.77 | 4.35 | 2.67 | 2.44 | 1.23 | 1.09 | 2.21 | 2.17 | 1.99 | 1.93 | 1.68 | 2.99
ATATCTAGGTTAGCTGGGGTCATTCAGACTAGGC | 4.62 | 5.44 | 3.33 | 4.64 | 2.06 | 5.23 | 5.59 | 5.22 | 2.61 | 4.47 | 6.63 | 6.38 | 2.02 | 2.45 | 2.3 | 6.2 | 4.27 | 5.11 | 1.57 | 3.18
TAGTCTAGGTCAGATCGGGCCAGTATACGCTATA | 1.81 | 1.91 | 0.186 | 1.13 | 1.4 | 2.38 | 2.36 | 2.4 | 0.965 | 1.92 | 4.19 | 4.5 | 1.78 | 1.67 | 1.18 | 1.33 | -0.0787 | 1.54 | -0.273 | 3.25
GCGACTGGGGAATCAGCAGGTTACCATAACTTAA | -0.766 | -0.57 | -0.287 | 0.0771 | -1.25 | 0.0843 | 0.0906 | -0.19 | -0.448 | -0.292 | 0.44 | 0.213 | -0.564 | -0.355 | -0.3 | -0.375 | -0.366 | -0.13 | -0.219 | -0.211
TCTTGTAGATCAAAGGTTAAGTAAGCCGAAGCCT | 2.04 | 2.34 | 0.244 | 2.28 | 0.0721 | 4.84 | 8.98 | 8.32 | 7.35 | 8.69 | 2.31 | 3.98 | 0.677 | 0.732 | 0.931 | 2.16 | 0.0156 | 3.2 | 0.12 | 2.23
CAAACTAGGTCACGAAAGGACAAAGTCGAATGAC | 5.05 | 6.1 | 1.25 | 4.08 | 0.368 | 5.41 | 9.21 | 7.34 | 5.83 | 7.48 | 8.65 | 9.28 | 5.83 | 2.82 | 2.7 | 4.22 | 0.691 | 3.22 | 1.93 | 4.54
TTACCAAGGTGAAACGTCGTTGATGCACGCCTTG | 0.678 | 0.335 | -0.246 | 0.141 | -0.495 | 1.96 | 1.66 | 2.76 | 1.24 | 2.15 | 3.12 | 2.95 | 0.206 | 0.358 | 0.178 | -0.0159 | -0.972 | 0.592 | -0.282 | 1.62
CGAACGAGGGCATGAGTTGATAGCCAATGCCGAT | 0.587 | 0.378 | -0.567 | -0.0834 | -0.821 | 1.33 | 1.39 | 1.49 | 0.255 | 0.727 | 3.14 | 2.29 | 0.281 | -0.251 | 0.292 | 0.342 | -0.25 | 0.497 | -0.133 | 2.01
TCGAGTCGGTTAGGGGCATTCAGAATGGCGTCGA | 0.0826 | -0.161 | -0.614 | 0.203 | -0.666 | 0.491 | -0.446 | 0.528 | 0.725 | 0.702 | 0.464 | -0.15 | -1.37 | -1.74 | -0.435 | 0.545 | -0.165 | 0.325 | -1.4 | 0.501
TCTAGTAGATCAAGCAGGTTAAGAAAGCCTGAGT | -0.193 | -0.025 | -0.279 | 0.194 | -0.909 | 0.517 | -0.406 | 1.3 | 2.82 | 1.92 | 1.47 | 0.398 | -0.251 | -0.0304 | 0.0496 | 0.277 | -0.142 | 0.334 | -0.0896 | -0.149
TAGCCTAGGTCAGATCGAGCCAGTATACGCTATA | 1.14 | 0.783 | -0.473 | 0.421 | -0.463 | 1.42 | 0.564 | 0.606 | -0.102 | 0.29 | 0.497 | 1.39 | -0.253 | -0.42 | -0.43 | 0.136 | -0.429 | 0.664 | -0.528 | 2.81
